Of roughly 7,900 targets only a part is listed; those with a hit were picked by preference. About 0.6% of all pairs of compound and target were hits.
How the values were obtained:
Assay in all cases: log2 fold change, soluble protein after heating vs DMSO (PISA); higher = thermal stabilisation; K562 cells, 10 uM, 30 min; active = over 0.2 and 3.5 SD of the protein, either way, in both replicates (recomputed)
bafetinib = compound: Cc1ccc(NC(=O)c2ccc(CN3CC[C@H](N(C)C)C3)c(C(F)(F)F)c2)cc1Nc1nccc(-c2cncnc2)n1 [bafetinib]
How it was run: (§1)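 K562 cells at 2×10^6 cells/mL were given 10 μM compound for 30 min. Aliquots then went through 3 min of heating across 48°C-58°C, were pooled, and were extracted in PBS with 0.5% NP-40 at 4°C, and the supernatant after 21,000xg for 90 min was quantified by TMTpro 16plex LC-MS/MS with channel sums equalised. Thermal stability relative to control samples, from duplicates, is given as log2 fold change.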

[1] = compound: Cn1cc(-c2ccc3c(c2)CCN3C(=O)Cc2cccc(C(F)(F)F)c2)c2c(N)ncnc21
How it was run: as §1

[2] = compound: NCC(=O)Nc1ccc(-n2nc(C(F)(F)F)cc2-c2ccc3c(ccc4ccccc43)c2)cc1
How it was run: as §1

dasatinib = compound: Cc1nc(Nc2ncc(C(=O)Nc3c(C)cccc3Cl)s2)cc(N2CCN(CCO)CC2)n1 [dasatinib]
How it was run: as §1

citarinostat = compound: O=C(CCCCCCNC(=O)c1cnc(N(c2ccccc2)c2ccccc2Cl)nc1)NO [citarinostat]
How it was run: as §1

[3] = compound: O=C1NC(=O)C(c2cnc3ccccn23)=C1c1cn2c3c(cc(F)cc13)CN(C(=O)N1CCCCC1)CC2
How it was run: as §1

[4] = compound: c1cc(OCCN2CCCCC2)cc(-c2n[nH]c3ccc(-c4nnc[nH]4)cc23)c1
How it was run: as §1

[5] = compound: Cn1cc(-c2ccc3nnc(C(F)(F)c4ccc5ncccc5c4)n3n2)cn1
How it was run: as §1

tipifarnib = compound: Cn1cncc1[C@@](N)(c1ccc(Cl)cc1)c1ccc2c(c1)c(-c1cccc(Cl)c1)cc(=O)n2C [tipifarnib]
How it was run: as §1

[6] = compound: NC(=O)Nc1cc(-c2cccc(F)c2)sc1C(=O)N[C@H]1CCCNC1
How it was run: as §1

[7] = compound: NC(=O)c1cnc(N[C@@H]2CCCC[C@@H]2N)nc1Nc1cccc(-n2nccn2)c1
How it was run: as §1

entinostat = compound: Nc1ccccc1NC(=O)c1ccc(CNC(=O)OCc2cccnc2)cc1 [entinostat]
How it was run: as §1

[8] = compound: Cc1cccc(CC(=O)N2CCc3c2ccc(-c2cn(C)c4ncnc(N)c24)c3F)n1
How it was run: as §1

nilotinib = compound: Cc1cn(-c2cc(NC(=O)c3ccc(C)c(Nc4nccc(-c5cccnc5)n4)c3)cc(C(F)(F)F)c2)cn1 [nilotinib]
How it was run: as §1

[9] = compound: Cc1nc(Nc2n[nH]c3c2CN(C(=O)N[C@H](CN(C)C)c2ccccc2)C3(C)C)c2sccc2n1
How it was run: as §1

[10] = compound: Cc1ncc(-c2ccnc(Nc3ccc(S(C)(=O)=O)cc3)n2)n1C(C)C
How it was run: as §1

mubritinib = compound: FC(F)(F)c1ccc(/C=C/c2nc(COc3ccc(CCCCn4ccnn4)cc3)co2)cc1 [mubritinib]
How it was run: as §1

[11] = compound: NC1(c2ccc(-c3nc4ccn5c(=O)[nH]nc5c4cc3-c3ccccc3)cc2)CCC1
How it was run: as §1

vorinostat = compound: O=C(CCCCCCC(=O)Nc1ccccc1)NO [vorinostat]
How it was run: as §1

silmitasertib = compound: O=C(O)c1ccc2c(c1)nc(Nc1cccc(Cl)c1)c1ccncc12 [silmitasertib]
How it was run: as §1

Measured: log2 fold change

DNAJB1 (UniProt M0R128)
inactive: bafetinib -0.252 | [1] -0.022 | [2] -0.151

FADS1 (UniProt F5GYH4)
inactive: bafetinib 0.034 | [2] -0.191

DLK1 (UniProt P80370)
UniProt P80370, sequence (P80370 whole entry, looked up): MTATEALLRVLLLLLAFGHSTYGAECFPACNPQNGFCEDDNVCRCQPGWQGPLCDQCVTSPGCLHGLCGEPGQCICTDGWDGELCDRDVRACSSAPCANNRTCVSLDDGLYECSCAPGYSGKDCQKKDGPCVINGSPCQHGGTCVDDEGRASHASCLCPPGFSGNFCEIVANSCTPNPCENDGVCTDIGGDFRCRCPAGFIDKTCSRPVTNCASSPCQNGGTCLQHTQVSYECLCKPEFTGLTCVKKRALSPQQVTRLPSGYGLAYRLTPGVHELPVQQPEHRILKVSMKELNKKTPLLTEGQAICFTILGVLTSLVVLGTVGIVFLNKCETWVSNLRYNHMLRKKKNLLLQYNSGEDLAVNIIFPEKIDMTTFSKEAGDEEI
inactive: dasatinib -0.012 | [1] -0.279 | [2] -0.061 | citarinostat -0.018 | [3] -0.109 | [4] -0.203

DCP2 (UniProt Q8IU60)
inactive: dasatinib 0.02 | [1] -0.021 | [5] -0.033 | tipifarnib -0.112 | [6] -0.076 | [7] 0.009 | [2] -0.079 | entinostat 0.048 | [3] 0.048

FAM193B (UniProt Q96PV7)
inactive: bafetinib 0.19 | dasatinib -0.01 | [1] 0.171 | tipifarnib -0.027 | [6] 0.22 | [7] -0.053 | [2] -0.014 | entinostat 0.25 | citarinostat 0.032 | [3] 0.149 | [4] -0.205

DHRS13 (UniProt Q6UX07)
inactive: [8] -0.208 | nilotinib 0.197 | [9] -0.153 | dasatinib 0.005 | [10] -0.106 | [1] 0.021 | [5] -0.168 | mubritinib 0.049 | [6] 0.182 | [7] -0.012 | [11] 0.102 | [2] 0.156 | entinostat 0.043 | vorinostat -0.013 | citarinostat 0.1 | silmitasertib 0.087 | [4] -0.06

EPHB4 (UniProt P54760)
inactive: [5] -0.051 | tipifarnib -0.257 | mubritinib 0.176 | [6] -0.207 | [11] -0.102 | entinostat 0.122 | silmitasertib 0.18

F2RL3 (UniProt Q96RI0)
inactive: dasatinib -0.03 | [1] -0.051 | [5] 0.043 | tipifarnib -0.016 | [7] 0.003 | [2] -0.085

ERF (UniProt P50548)
inactive: [8] 0.194 | [6] -0.53 | entinostat -0.019 | vorinostat 0.023 | [3] -0.273

DENND1A isoform 6 (UniProt Q8TEH3)
inactive: bafetinib -0.086 | tipifarnib -0.113 | [2] -0.119

DOP1A (UniProt Q5JWR5)
UniProt Q5JWR5, sequence (Q5JWR5 whole entry, looked up): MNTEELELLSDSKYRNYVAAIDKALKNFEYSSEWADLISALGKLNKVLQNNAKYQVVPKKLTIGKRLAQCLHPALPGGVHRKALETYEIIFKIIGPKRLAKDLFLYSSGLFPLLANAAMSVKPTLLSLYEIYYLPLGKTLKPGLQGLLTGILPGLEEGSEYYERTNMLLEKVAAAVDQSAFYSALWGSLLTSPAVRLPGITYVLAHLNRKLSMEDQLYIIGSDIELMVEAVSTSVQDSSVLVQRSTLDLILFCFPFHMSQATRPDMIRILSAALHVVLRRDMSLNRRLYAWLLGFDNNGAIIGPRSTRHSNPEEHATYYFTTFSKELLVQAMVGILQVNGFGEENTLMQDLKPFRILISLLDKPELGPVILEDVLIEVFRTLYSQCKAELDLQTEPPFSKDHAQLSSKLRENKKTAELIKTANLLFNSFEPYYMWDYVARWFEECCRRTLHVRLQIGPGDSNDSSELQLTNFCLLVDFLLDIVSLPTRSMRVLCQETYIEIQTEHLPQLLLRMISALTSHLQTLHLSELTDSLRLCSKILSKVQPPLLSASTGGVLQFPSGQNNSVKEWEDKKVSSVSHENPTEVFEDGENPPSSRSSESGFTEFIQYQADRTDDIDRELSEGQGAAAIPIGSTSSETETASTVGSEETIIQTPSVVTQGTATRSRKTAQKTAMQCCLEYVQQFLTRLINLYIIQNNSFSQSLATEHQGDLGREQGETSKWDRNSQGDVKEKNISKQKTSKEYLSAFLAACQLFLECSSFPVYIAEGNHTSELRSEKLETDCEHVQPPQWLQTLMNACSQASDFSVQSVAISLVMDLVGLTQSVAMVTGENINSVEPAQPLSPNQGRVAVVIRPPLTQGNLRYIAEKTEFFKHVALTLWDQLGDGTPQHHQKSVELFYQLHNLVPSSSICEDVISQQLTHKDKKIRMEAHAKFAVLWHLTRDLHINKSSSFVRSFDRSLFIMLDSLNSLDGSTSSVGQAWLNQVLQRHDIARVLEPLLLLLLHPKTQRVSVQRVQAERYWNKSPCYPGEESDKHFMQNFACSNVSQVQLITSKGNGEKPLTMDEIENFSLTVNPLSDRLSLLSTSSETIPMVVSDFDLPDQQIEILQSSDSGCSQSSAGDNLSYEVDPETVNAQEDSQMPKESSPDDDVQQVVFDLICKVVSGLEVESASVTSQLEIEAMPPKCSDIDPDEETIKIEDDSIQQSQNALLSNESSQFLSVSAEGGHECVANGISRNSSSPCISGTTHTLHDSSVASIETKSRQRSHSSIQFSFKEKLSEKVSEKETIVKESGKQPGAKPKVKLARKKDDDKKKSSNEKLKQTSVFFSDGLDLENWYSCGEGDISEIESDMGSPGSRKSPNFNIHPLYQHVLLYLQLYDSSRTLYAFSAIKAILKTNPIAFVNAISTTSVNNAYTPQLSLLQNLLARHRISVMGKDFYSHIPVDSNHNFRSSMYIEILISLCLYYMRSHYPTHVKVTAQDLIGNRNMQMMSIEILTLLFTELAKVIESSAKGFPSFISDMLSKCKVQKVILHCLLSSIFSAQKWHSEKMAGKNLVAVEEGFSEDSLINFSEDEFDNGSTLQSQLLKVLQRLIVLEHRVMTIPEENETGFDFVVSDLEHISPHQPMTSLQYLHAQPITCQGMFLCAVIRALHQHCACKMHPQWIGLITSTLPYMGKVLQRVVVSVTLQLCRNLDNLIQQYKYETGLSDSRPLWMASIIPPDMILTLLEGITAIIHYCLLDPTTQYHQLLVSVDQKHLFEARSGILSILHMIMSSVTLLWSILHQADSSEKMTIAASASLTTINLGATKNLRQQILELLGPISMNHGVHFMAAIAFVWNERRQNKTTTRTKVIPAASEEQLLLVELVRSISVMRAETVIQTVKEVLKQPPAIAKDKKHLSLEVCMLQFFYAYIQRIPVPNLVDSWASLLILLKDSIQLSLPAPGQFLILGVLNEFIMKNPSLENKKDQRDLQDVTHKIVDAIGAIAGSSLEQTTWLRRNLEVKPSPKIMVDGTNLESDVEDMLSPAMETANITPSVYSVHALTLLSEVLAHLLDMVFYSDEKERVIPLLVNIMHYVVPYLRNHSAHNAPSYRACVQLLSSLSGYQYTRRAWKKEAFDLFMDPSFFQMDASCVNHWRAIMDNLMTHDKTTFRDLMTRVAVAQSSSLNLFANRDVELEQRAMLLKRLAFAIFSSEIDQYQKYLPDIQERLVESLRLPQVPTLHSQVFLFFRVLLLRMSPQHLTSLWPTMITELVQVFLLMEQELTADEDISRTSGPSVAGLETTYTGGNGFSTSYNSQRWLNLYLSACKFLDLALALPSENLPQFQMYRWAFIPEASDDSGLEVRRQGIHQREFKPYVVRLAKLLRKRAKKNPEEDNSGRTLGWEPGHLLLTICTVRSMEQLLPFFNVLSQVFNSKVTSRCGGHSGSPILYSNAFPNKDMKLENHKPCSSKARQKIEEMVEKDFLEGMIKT
inactive: bafetinib -0.091 | mubritinib 0.127 | [11] 0.106 | [2] -0.051 | silmitasertib -0.056 | [3] 0

EEF1D isoform 3 (UniProt P29692)
UniProt P29692, sequence (P29692 whole entry, looked up): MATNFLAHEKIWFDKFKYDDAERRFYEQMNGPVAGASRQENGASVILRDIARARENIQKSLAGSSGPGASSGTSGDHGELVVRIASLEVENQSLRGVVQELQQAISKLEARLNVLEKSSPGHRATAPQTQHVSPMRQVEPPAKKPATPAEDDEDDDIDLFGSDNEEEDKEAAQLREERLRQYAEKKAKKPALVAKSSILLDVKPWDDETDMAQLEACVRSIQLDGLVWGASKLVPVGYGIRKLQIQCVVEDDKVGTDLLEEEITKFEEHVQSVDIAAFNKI
inactive: mubritinib -0.014 | [11] 0.2 | silmitasertib -0.401

DDX27 (UniProt Q96GQ7)
inactive: [8] -0.093 | nilotinib -0.193 | [9] -0.051 | dasatinib 0.21 | [10] 0.3 | [1] -0.313 | [5] -0.151 | mubritinib -0.146 | [6] 0.002 | [7] 0.04 | [11] 0.198 | [2] 0.123 | entinostat -0.106 | vorinostat -0.039 | citarinostat -0.103 | silmitasertib 0.087 | [3] 0.326 | [4] -0.218

EIF4G1 (UniProt Q04637)
inactive: [8] 0.017 | dasatinib -0.191 | [1] -0.032 | [7] -0.14 | [2] -0.075 | vorinostat 0.085

ELAC1 (UniProt Q9H777)
UniProt Q9H777, sequence (Q9H777 whole entry, looked up): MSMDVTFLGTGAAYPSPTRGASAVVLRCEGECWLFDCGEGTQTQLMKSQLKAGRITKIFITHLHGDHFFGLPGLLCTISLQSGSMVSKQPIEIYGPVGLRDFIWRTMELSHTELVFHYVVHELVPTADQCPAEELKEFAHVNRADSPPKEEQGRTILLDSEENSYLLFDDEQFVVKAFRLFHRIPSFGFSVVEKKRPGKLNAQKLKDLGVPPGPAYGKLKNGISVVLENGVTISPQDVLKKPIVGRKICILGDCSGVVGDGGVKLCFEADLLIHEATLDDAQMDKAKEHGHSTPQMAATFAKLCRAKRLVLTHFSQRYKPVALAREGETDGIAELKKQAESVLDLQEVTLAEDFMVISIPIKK
inactive: [8] 0.124 | nilotinib 0.145 | [9] -0.111 | dasatinib -0.073 | [10] -0.103 | [1] -0.032 | tipifarnib 0.036 | [6] 0.014 | [7] 0.053 | [2] -0.082 | entinostat -0.202 | vorinostat 0.285 | citarinostat 0.05 | [3] 0.075 | [4] -0.05

EZH2 isoform 2 (UniProt Q15910)
inactive: bafetinib 0.146 | dasatinib -0.113 | [1] 0.055 | tipifarnib -0.021 | mubritinib -0.097 | [6] 0.316 | [7] -0.004 | [11] 0.342 | [2] 0.33 | entinostat -0.039 | silmitasertib 0.046 | [3] -0.118

ENTPD7 (UniProt Q9NQZ7)
inactive: bafetinib -0.165 | nilotinib -0.104 | [9] -0.17 | dasatinib -0.235 | [10] 0.056 | tipifarnib 0.163 | mubritinib 0.097 | [6] 0.024 | [11] -0.052 | entinostat 0.236 | citarinostat 0.131 | silmitasertib -0.357 | [3] -0.098 | [4] -0.138

EEF2K (UniProt O00418)
inactive: [8] 0.007 | [1] -0.108 | [5] 0 | tipifarnib -0.092 | mubritinib -0.371 | [11] -0.119 | [2] -0.114 | vorinostat 0.19 | citarinostat -0.05 | silmitasertib 0.216 | [3] 0.178 | [4] 0.012

DNAL1 (UniProt Q4LDG9)
inactive: bafetinib 0.035 | dasatinib 0.017 | [1] 0.186 | [5] 0.012 | [7] 0.035 | [2] 0.05 | [3] -0.26

DHPS (UniProt M0R1T2)
inactive: bafetinib 0.081 | [6] 0.063 | entinostat 0.072

DDX11 (UniProt Q96FC9)
UniProt Q96FC9, sequence (Q96FC9 whole entry, looked up): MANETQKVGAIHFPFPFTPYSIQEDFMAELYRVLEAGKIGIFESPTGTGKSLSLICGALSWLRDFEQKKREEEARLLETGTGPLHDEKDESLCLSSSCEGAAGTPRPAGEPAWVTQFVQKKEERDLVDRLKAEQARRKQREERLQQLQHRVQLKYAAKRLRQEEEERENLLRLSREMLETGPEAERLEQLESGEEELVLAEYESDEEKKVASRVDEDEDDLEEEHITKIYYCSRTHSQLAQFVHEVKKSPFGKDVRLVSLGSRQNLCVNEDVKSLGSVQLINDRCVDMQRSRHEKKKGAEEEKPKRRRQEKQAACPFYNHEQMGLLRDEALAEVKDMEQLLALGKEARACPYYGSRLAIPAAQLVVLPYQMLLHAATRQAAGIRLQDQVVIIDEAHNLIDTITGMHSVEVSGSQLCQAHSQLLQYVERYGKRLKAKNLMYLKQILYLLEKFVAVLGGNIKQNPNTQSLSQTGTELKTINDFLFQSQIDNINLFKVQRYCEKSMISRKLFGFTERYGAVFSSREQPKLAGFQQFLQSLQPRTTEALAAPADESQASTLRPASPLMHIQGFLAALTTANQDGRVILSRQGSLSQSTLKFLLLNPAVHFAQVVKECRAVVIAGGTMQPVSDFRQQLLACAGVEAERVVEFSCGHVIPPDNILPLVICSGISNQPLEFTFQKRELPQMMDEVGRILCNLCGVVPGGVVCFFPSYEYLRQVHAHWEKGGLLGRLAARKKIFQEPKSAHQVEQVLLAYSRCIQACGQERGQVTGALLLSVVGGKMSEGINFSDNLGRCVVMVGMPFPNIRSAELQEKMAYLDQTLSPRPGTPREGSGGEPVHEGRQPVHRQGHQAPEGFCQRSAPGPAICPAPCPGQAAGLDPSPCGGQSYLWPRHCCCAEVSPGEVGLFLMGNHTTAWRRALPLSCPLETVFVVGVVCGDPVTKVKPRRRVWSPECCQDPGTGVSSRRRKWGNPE
inactive: bafetinib -0.012 | nilotinib 0.098 | [9] 0.033 | dasatinib 0.061 | [10] 0.098 | [5] -0.132 | tipifarnib 0.005 | mubritinib -0.015 | [6] -0.1 | [7] -0.099 | [11] -0.061 | [2] 0.032 | entinostat -0.009 | silmitasertib 0.191 | [3] -0.007

CTNNBL1 (UniProt Q8WYA6)
inactive: bafetinib -0.12 | tipifarnib 0.022 | [2] 0.175 | citarinostat 0.057 | [4] -0.068

DYNC1I2 isoform 2 (UniProt Q13409)
UniProt Q13409, sequence (Q13409 whole entry, looked up): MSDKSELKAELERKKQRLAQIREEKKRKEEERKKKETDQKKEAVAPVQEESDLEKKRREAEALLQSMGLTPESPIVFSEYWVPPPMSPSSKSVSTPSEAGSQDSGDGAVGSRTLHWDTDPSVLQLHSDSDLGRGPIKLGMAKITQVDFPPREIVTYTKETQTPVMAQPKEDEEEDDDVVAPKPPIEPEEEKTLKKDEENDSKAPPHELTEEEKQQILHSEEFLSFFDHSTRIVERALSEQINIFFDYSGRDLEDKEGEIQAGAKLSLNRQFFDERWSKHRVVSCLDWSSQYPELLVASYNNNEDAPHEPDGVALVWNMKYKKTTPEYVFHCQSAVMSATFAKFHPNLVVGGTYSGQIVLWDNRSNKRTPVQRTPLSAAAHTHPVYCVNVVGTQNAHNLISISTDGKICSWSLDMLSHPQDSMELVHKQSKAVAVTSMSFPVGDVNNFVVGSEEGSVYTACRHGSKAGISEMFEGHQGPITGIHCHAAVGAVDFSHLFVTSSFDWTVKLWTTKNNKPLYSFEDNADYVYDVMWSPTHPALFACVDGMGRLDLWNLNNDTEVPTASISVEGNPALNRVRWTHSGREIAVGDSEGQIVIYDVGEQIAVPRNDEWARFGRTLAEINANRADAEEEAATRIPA
inactive: bafetinib -0.038 | [1] -0.311 | [5] -0.067 | tipifarnib 0.177 | mubritinib 0.067 | [6] 0.181 | [7] 0 | [11] -0.037 | entinostat -0.206 | citarinostat 0.094 | silmitasertib -0.154 | [3] -0.127 | [4] -0.035
